# About 18,000 (4.4%) of roughly 410,000 compounds were called active. Not shown: some 7% with an inconclusive outcome. Many of the other results were omitted from the sample, so actives are more common in it than they were. Unmarked numbers belong to inactive results. No stated cut-off is given here; in the data, active means activity change below about -60%; inconclusive means no clear call, values can overlap the other calls; inactive means above about -39%.
# Assay: qHTS Assay for inhibitors of the human cytomegalovirus (HCMV)
# Details: HFF cells, HCMV-luciferase reporter, 72 h; at 57.5 µM; active compounds read low
# Text: NCGC Assay Overview: Infection with human cytomegalovirus (HCMV) continues to pose significant threats for pregnant women and immunocompromised hosts. HCMV causes serious morbidity and mortality in transplant recipients, and congenital HCMV is the leading infectious cause of mental retardation and deafness in children. In the 1990s, the annual costs associated with the disease burden of congenital CMV were estimated at around $2 billion. A HCMV vaccine is not available yet and HCMV therapies result in intolerable side effects and emergence of drug resistant viruses. […] Towards this goal we have developed and characterized a luciferase HCMV reporter that was initially used in 96 well plates and then optimized to 1536-well plates for utilization in screening of the MLSMR collection, the NGCG diversity collection and the NCGC Pharmaceutical Collection of approved and investigational drugs.
# NCGC Assay Protocol Summary:
# This is a cell-based assay for HCMV inhibition in HFFs cells. The screening used 2 compound doses and the HCMV-luciferase at MOI of 1 PFU/cell. Cells were treated and infected with HCMV. At 72 h post infection cell lysates were collected and luciferase activity was determined using the Glomax-Multi + Detection System (Promega, Madison, WI). Data were normalized to the controls for basal activity (buffer only) and known HCMV inhibitors Salinmoycin.
# 1536-well assay protocol for the assay:
# (1) Add 3 ul CMV/HFF cell culture. 1000 cells/well in DMEM nirmal media.
# (2) Incubate 16 hr at 37C.
# (3) Add 23 nl control compound, 10uM of Salinomycin.
# (4) Add 23 nl compounds in DMSO solution.
# (5) Add 3 ul CMV suspension. Final 1 puf/ul, Virus stock 2000pfu/ul
# (6) Incubate 72 hrs at 37C.
# (7) Add 4 ul OneGlo Luc Reagent.
# (8) Incubate 5 min at room temperature.
# On the % scale 0 is the no-effect control and ±100 the full control effect.
row,Structure (SMILES),"activity change, negative = inhibition"
1,COc1ccccc1/C=C/C(=O)OCC(=O)NC1CCCCCC1,-34.6%
2,Cc1ccc(-c2nnc(Nc3ccc(C(=O)N(C)C)cc3)c3ccccc23)cc1S(N)(=O)=O,-17.4%
3,C/C(=N\NC(=O)COc1c(C)cccc1C)c1cccs1,-1.76%
4,Cc1ccc2nc(/C(C#N)=C\c3ccc(OC(=O)c4cccs4)cc3)[nH]c2c1,-67.5% (active)
5,CCOc1ccc(-c2nonc2NC(=O)c2oc3ccc(CC)cc3c2C)cc1,29.2%
6,CC(O)(c1cccc(F)c1)c1nc(-c2ccc3c(c2)OCO3)cs1 (stereo unspecified),-11.8%
7,Cc1ccc(C)c(CNC(=O)c2cc3ccccn3n2)c1,7.66%
8,O=C(CN1C(=O)c2ccccc2S1(=O)=O)N1CCc2ccccc21,-93.9% (active)
9,O=C(CC1N=C2c3ccccc3N=C(SCc3cccc(Cl)c3)N2C1=O)NCc1ccc2c(c1)OCO2 (stereo unspecified),-15.6%
10,CCN(C(=O)CSc1cccc[n+]1[O-])c1ccccc1,-32.1%
11,Cc1ccc(Cl)cc1N1CCN(S(=O)(=O)c2cc3[nH]c(=O)c(=O)[nH]c3cc2C)CC1,14.4%
12,COc1ccccc1CNc1nc(Nc2ccccc2Cl)c2sccc2n1,-67.2% (active)
13,C/C(=N\NC(=O)c1ccccc1F)c1ccccn1,-113% (active)
14,Cc1ccc(S(=O)(=O)N(CC(=O)Nc2ccc(Cl)cc2Cl)c2ccccc2C)cc1,-21.6%
15,COc1ccnc(Oc2ccccc2)c1-c1ncn[nH]1,-36.6%
16,O=[N+]([O-])c1ccccc1S(=O)(=O)Nc1cccc2cccnc12,-100% (active)
17,Cc1nc(SCC(=O)NC2CCCC2)[nH]c(=O)c1C,-10.8%
18,Cc1cccc(CS(=O)(=O)c2ncc(Cl)c(C(=O)Nc3ccc(F)cc3)n2)c1,-110% (active)
19,CCC(=O)Nc1ccc(C(=O)CSc2nnc(CNc3ccc(Cl)cc3)o2)cc1OC,-87.9% (active)
20,Cc1nc(NC(CC(C)C)C(=O)O)c2nc(C)oc2n1 (stereo unspecified),-6.81%
21,Cc1ccc(C(=O)N2c3ncnn3C3(CCCCC3)[C@@H]3CCCC[C@@H]32)cc1,-15.5%
22,Cc1ccc(Cl)cc1NC(=O)C(C)n1nnc2sc(-c3ccccc3)cc2c1=O (stereo unspecified),17.8%
23,Cc1ccc(-n2cnc3cc(C(=O)NCCC4=CCCCC4)ccc32)cc1Cl,-19.6%

row,Structure (SMILES),"activity change, negative = inhibition"
1,N#Cc1ccc(-c2cccs2)nc1SCc1ccc(Br)cc1,5.81%
2,Cc1nn(-c2ccccc2)c(-n2cccc2)c1C(=O)O,-33.7%
3,Cc1ccccc1CNC(=O)c1cccc(NC(=O)c2nsc3ccccc23)c1,66.7%
4,Cc1ccc(CN2COc3cc(C)c4c(oc(=O)c5ccccc54)c3C2)cc1,8.87%
5,CCCN(CCC)CCNC(=O)c1ccc2c(c1)NC(=O)C(CS(=O)(=O)Cc1cccc(Br)c1)N2 (stereo unspecified),-22.3%
6,CCOC(=O)c1ccc(NC(=O)c2c(NCc3cccc(OC)c3)sc3c2CCC3)cc1,-1.86%
7,CCOC(=O)N1CCC(NC(=O)c2cnn(-c3cccc(C)c3)c2C2CCN(C(=O)OC(C)(C)C)CC2)CC1,0% (active)
8,Cn1sc(=O)c2cc(S(=O)(=O)NC3CC3)ccc21,-82.6% (active)
9,Cc1ccc2nc(-c3ccc(O)cc3)c(Nc3ccc4c(c3)OCO4)n2c1,27.1%
10,CCOc1ccccc1NC(=O)Cn1c2ncccc2c(=O)n1-c1ccc(C)c(C)c1,-10.1%
11,COc1ccc(CNC(=O)c2cc3c(s2)-c2ccccc2OC3)cc1,-13.2%
12,CCCC(=O)Nc1ccc(NC(=O)c2sc3ccccc3c2Cl)cc1,0.957%
13,CN1CCN(/N=C/c2c[nH]c3ccccc23)CC1,41%
14,COc1ccccc1-c1ccnc2[nH]n(-c3ccccc3)c(=O)c12,-8.55%
15,CCCNC(=O)C(CC)n1nc(CC)n2c(cc3oc(C)cc32)c1=O (stereo unspecified),-16.8%
16,O=C(NCc1ccc(Cl)cc1)C1CCN(S(=O)(=O)c2cccs2)CC1,-33.3%
17,CC(C)c1nc(CNC(=O)CC2C(=O)NCCN2Cc2cccc(F)c2F)cs1 (stereo unspecified),12.4%
18,Cc1cc(C)c(OCCN2CC(C)OC(C)C2)c(Br)c1 (stereo unspecified),-20%
19,COc1cc2c(cc1OC)C(/C=C/c1ccco1)=NCC2,-61.3% (active)
20,Cc1oc2ncn(CC(C)C)c(=O)c2c1C(=O)N1CCN(c2ccccc2F)CC1,14.5%
21,COc1ccc(-n2ccn(CC(=O)Nc3ccc(C)c(C)c3)c(=O)c2=O)cc1OC,-20.8%
22,CCOc1cccc(SCc2noc(C(=O)NC(C)C)c2C(=O)O)c1,-61.6% (active)
23,C[C@@H](NC(=O)OC(C)(C)C)c1nnc(S(=O)(=O)Cc2ccccc2)o1,-105% (active)

# From PubChem BioAssay AID1259415 (National Center for Advancing Translational Sciences (NCATS), 2018)
